What all share (assay): NCI-60 one-dose screen, 48 h (100 = growth as untreated, 0 = no growth, -100 = all killed)
Settings in all cases: 10 µM

In assay [1] the test system is SK-MEL-2 melanoma.
Assay [2] concerns EKVX NSCLC.
Assay [3] has as its system SN12C renal.
Assay [4] concerns UO-31 renal.
For assay [5], the system named is TK-10 renal.
Assay [6] deals with ACHN renal.
In assay [7] the test system is A498 renal.
In assay [8] the test system is MOLT-4 leukemia.
For assay [9], the system named is CCRF-CEM leukemia.
In assay [10] the test system is CAKI-1 renal.

The panel holds about 83,000 compounds, 20% with a hit somewhere; the sample as a whole holds those more often.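 Each cell line was grown in a 96-well plate and treated with one concentration of compound for 48 hours. Values below 10 were considered active.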 Values without a mark were called inactive. Calls of active or inactive are those of the source.

Turning to `CC(=O)[C@H]1CC[C@]2(C)[C@@H]1CC[C@@H]1[C@@]3(C)CC(CCC#N)(CCC#N)C(=O)C(C)(C)[C@@H]3CC[C@]12C`, the growth was 102% in [1]; 91.8% in assay [2]; 91.8% in [3]; 82% in assay [4]; 104% in assay [5]; 95.2% in assay [6]. Further, the figures for the growth in assay [7] and in assay [8] were 88.9% and 96.3%, respectively.

On to `Nc1ncnc2c1ncn2C1(CO)OCC(O)C(O)C1O` (stereo not drawn), for which the growth in assay [1] was 93.5%; in [2] it was 100%; in assay [3], 103%; in assay [4], 87.9%; in [5], 87.3%; in assay [6] it was 107%. The growth is 108% in assay [7], 101% in [9] and 105% in assay [8].

On to `O=C(CSc1nccc(Nc2cccc3ccccc23)n1)c1ccc(Cl)cc1`, for which the growth in assay [1] was 102%; in [2] it was 76.9%; in [3] it was 82.6%; in assay [4], 49.8%; in assay [5], 112%; in [6], 91.7%. Also, the growth in [7] was 105%; in assay [9] it was 83.1%; in assay [8], 88.1%.

For `O=C(Nc1nc(-c2ccccc2)nc2c1sc(=S)n2-c1ccccc1)C(F)(F)F`, the growth is 104% in [1]; 97.2% in assay [2]; 95.3% in [3]; 81.2% in assay [4]; 117% in assay [5]; 91.3% in assay [6]. The growth was 80.4% in assay [7] and 77.2% in assay [8].

`O=C(/C=C/C=C/c1c(C2CC2)nc2ccccc2c1-c1ccc(F)cc1)c1cccs1`: the growth is -76.5% (active) in assay [1]; 49.3% in assay [2]; 38.1% in assay [3]; -43.8% (active) in [4]; 22.4% in [5]; -42.6% (active) in assay [6]. The growth was -21.7% (active) in assay [7] and 8.46% (active) in assay [8].

Consider `O=C(CCCCC(=O)Oc1c(Cl)cc(Cl)cc1[N+](=O)[O-])Oc1c(Cl)cc(Cl)cc1[N+](=O)[O-]`, for which the growth is 93.6% in [1]; 93.2% in assay [2]; 105% in [3]; 87.1% in [4]; 91.3% in [5]; 105% in [6]. Moreover, the growth was 114% in assay [7] and 78.1% in assay [8].

As to `COc1cc(-c2nn(-c3cccc(NC(=O)CCNc4ccc(N5CCOCC5)cc4)c3)cc2-c2ccncc2)ccc1Cl`, the growth was 10.3% in [1]; 39.4% in [2]; 27.6% in [3]; 27.3% in assay [4]; 24.7% in assay [5]; 15.8% in assay [6]. The growth is 10.9% in assay [9] and 3.1% (active) in assay [8].

Regarding `CNC(=O)c1cc(Oc2ccc3c(c2)sc2nc(-c4ccc(NC(=O)Nc5ccc(Cl)c(C(F)(F)F)c5)cc4)cn23)ccn1`, the growth in [1] is 75.4%; in [2] it was 77.3%; in [3] it was 87.3%; in [4] it was 73.9%; in assay [5], 81%; in assay [6], 82.8%. Further, the growth in assay [7] was 83%; in [8], 64.2%.

Regarding `O=C(CSc1nnc(-c2ccc(Cl)cc2)o1)Nc1ccc(C(=O)/C=C/c2ccc(Cl)cc2)cc1`, the growth in assay [1] was 101%; in [2], 129%; in assay [3] it was 95.9%; in [4] it was 69.4%; in [5], 118%; in [6], 114%. For the same compound, the growth in assay [7] is 94.7%; in assay [8], 92.6%.

For the compound `COc1cc(C)ccc1Oc1nc(Nc2ccc(N3CCOCC3)cc2)ncc1NC(=O)Nc1cc(C(F)(F)F)cc(C(F)(F)F)c1`, the growth in assay [1] was 88.6%; in assay [2], 80.7%; in assay [3] it was 58.1%; in [4], 67.5%; in assay [5], 51.1%; in [6] it was 24.4%. In addition, the growth was 67.8% in [7] and 19.2% in assay [8].

Regarding `CCOC(=O)c1cc(C(=O)c2ccc(Cl)cc2)n2ccc(-c3cc[n+](CC(=O)c4ccc(OC)cc4)cc3)cc12`, the growth is 97.6% in assay [1]; 96.4% in assay [2]; 102% in assay [3]; 73.5% in assay [4]; 124% in [5]; 96.4% in [6]. The results for the growth in assay [7] and in [8] were 73.9% and 11.1%, respectively.

For the compound `CN(C)CCOc1ccccc1NC1=C(Cl)C(=O)C(Nc2ccccc2OCCN(C)C)=C(Cl)C1=O`, the growth in [1] is 82.9%; in assay [2], 16%; in assay [3], -69.9% (active); in assay [4], 38.4%; in assay [5], 85.4%; in assay [6], -84.1% (active). Further, the growth in assay [7] is 107%; in assay [9], 4.28% (active); in [8], -32.4% (active).

Turning to `C=CCn1c(SCC(=O)Nc2ccc(C(=O)/C=C/c3ccc(OC)cc3)cc2)nnc1-c1ccc(OC)c(OC)c1`, the growth in assay [1] was 89.3%; in assay [2], 107%; in [3], 73.1%; in [4], 65.8%; in assay [5] it was 110%; in assay [6], 94.9%. Moreover, the growth is 92.8% in assay [7] and 49.7% in assay [8].

As for `C/C=C/CSC(C)(C)C(=O)NC`, the growth in assay [1] is 109%; in [2] it was 99.8%; in [3] it was 106%; in assay [4], 93.8%; in [5], 103%; in assay [6], 108%. Moreover, the growth in assay [7] was 103%; in assay [9], 98.5%; in assay [8] it was 102%.

In the case of `CN(C)CCCSc1ccccc1NC1=C(Cl)C(=O)C(Nc2ccccc2SCCCN(C)C)=C(Cl)C1=O`, the growth was 43.8% in assay [1]; 67.5% in assay [2]; -61.2% (active) in [3]; 35% in assay [4]; 13.8% in assay [5]; -20.6% (active) in assay [6]. The growth was -15.2% (active) in assay [9] and -34% (active) in [8].

On to `O=C(N/N=C/c1ccc(Cl)cc1)c1ccc(Cc2n[nH]c(=O)c3cccnc23)cc1`, for which the growth in assay [1] is 108%; in assay [2] it was 105%; in assay [3], 100%; in [4], 74.3%; in [5], 107%; in assay [6], 102%. The growth in [7] is 131%; in assay [8] it was 98.6%.

Consider `COc1cc(-c2nn(-c3cccc(NC(=O)NCCNC(=O)c4ccccc4)c3)cc2-c2ccncc2)ccc1Cl`, for which the growth in assay [1] was -20.9% (active); in [2], 34.2%; in assay [3], 25.2%; in assay [4], 13.6%; in assay [5] it was 36.3%; in assay [6], 12.2%. Also, the growth is 7.68% (active) in assay [9] and 4.74% (active) in assay [8].

As to `CCC(c1ccc(OC)cc1)C(CC)c1ccc(O)c(CN2CCN(C)CC2)c1` (stereo not drawn), the growth is 62.2% in assay [1]; 44.3% in assay [2]; 55.1% in assay [3]; 37.3% in [4]; 72.2% in [5]; 69% in assay [6]. Further, the values for the growth in assay [9] and in assay [8] were 56.9% and 57.4%, respectively.

As for `O=C(CC(CC(=O)c1ccccc1)c1ccccc1O)c1ccccc1`, the growth is 91.3% in assay [1]; 95% in assay [2]; 96.2% in assay [3]; 78.4% in [4]; 98.6% in [5]; 99.3% in [6]. The figures for the growth in [7], in assay [9] and in assay [8] were 97.5%, 98.6% and 105%, respectively.

Take `COc1cc(NC(=O)Nc2cnc(Nc3ccc(N4CCOCC4)cc3)nc2Oc2cccc(OC)c2)cc(OC)c1`: the growth in assay [1] is 40%; in assay [2], 66.5%; in [3], 43.3%; in [4] it was 6.12% (active); in assay [5], 54.7%; in assay [6], 32.8%. The growth in assay [7] was 39.1%; in assay [8], 61.3%.

In the case of `COc1cc(-c2nn(-c3ccc(NC(=O)NCCNS(=O)(=O)c4ccc(F)cc4)cc3)cc2-c2ccncc2)ccc1Cl`, the growth was 8.8% (active) in [1]; 33% in assay [2]; 39.9% in assay [3]; 31.5% in assay [4]; 28.1% in assay [5]; 23.7% in [6]. Moreover, the growth in assay [7] is -19.1% (active); in assay [9], 9.28% (active); in assay [8], 11.6%.

With `CCNCC(=O)Nc1ccc(C(=O)OCC)cc1`, the growth in assay [1] is 102%; in assay [2], 104%; in [3] it was 98.6%; in assay [4], 95%; in [5], 86.2%; in assay [6], 108%. The values for the growth in [7], in assay [9] and in assay [8] were 86%, 96.4% and 87.5%, respectively.

As to `CS(=O)(=O)c1nccc(-c2c(-c3cccc(OCCc4ccccc4)c3)nc3sccn23)n1`, the growth in assay [1] is 107%; in assay [2], 98.6%; in assay [3], 95.5%; in assay [4], 71.5%; in [6], 101%; in assay [10] it was 85.7%. Moreover, the results for the growth in [7], in assay [9] and in assay [8] were 91.7%, 91.3% and 84.5%, respectively.

`CS(=O)(=O)c1nccc(-c2c(-c3ccc(OCCc4ccccc4)cc3)nc3sccn23)n1`: the growth was 108% in assay [1]; 94% in assay [2]; 90.3% in [3]; 90.6% in [4]; 101% in assay [6]; 90% in assay [10]. Also, the growth in assay [7] was 84.5%; in assay [9], 92%; in assay [8], 88.9%.

Regarding `COc1cc2cc(Oc3ccc(NC(=O)c4cc(C(F)(F)F)cc(C(F)(F)F)c4)cc3)c(C)nc2cc1OC`, the growth in assay [1] is 64.6%; in assay [2] it was 30.4%; in assay [3], 30.8%; in assay [4], 30.9%; in assay [6], 32.3%; in assay [10], 30.2%. Moreover, the results for the growth in [7], in assay [9] and in [8] were 40.5%, 33.7% and 39.4%, respectively.

For `COc1cc(C2C(C#N)=C(N)Oc3cc(O)ccc32)cc(OC)c1OC` (stereo not drawn), the growth was 23.4% in [1]; 55.3% in assay [2]; 35.9% in assay [3]; 43% in [4]; 51.8% in assay [6]; 30.7% in [10]. Moreover, the growth was -5.59% (active) in assay [7], 8.88% (active) in assay [9] and 6.05% (active) in [8].

For the compound `CS(=O)(=O)c1nccc(-c2c(-c3cccc(OCc4ccccc4)c3)nc3sccn23)n1`, the growth was 103% in [1]; 92.5% in [2]; 76.2% in [3]; 3.7% (active) in [4]; 95.9% in assay [6]; 44.2% in assay [10]. Also, the values for the growth in assay [7], in [9] and in [8] were 72.5%, 52.5% and 26.5%, respectively.

(Values after PubChem BioAssay (NCI).)
